From PubChem BioAssay (EPA / NIEHS)
The source made the active and inactive calls. Rule for the calls: active = hit-call score of the fitted dose curve at least 0.9, where 1 is the maximum; inactive = score below 0.9.

Legend:
[1] = ATG_E_Box_CIS: Attagene CIS-FACTORIAL HepG2 Assay for human Enhancer Box (E-box) (AID 2282936); conditions: HepG2 E-box cis-reporter transcription, actives raise or lower the signal
Summary of the method: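 In this cell-based setup, HepG2 cells bearing transfected promoter-driven reporter units were exposed to chemicals for 24 h; reporter transcripts were amplified, 6-FAM-labelled, cut with HpaI and sized by capillary electrophoresis.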

[2] = ATG_M_61_CIS: Attagene CIS-FACTORIAL HepG2 Assay for M61 Transcription Factor (Internal Marker) (AID 2282937); conditions: HepG2 Attagene CIS-FACTORIAL M61 internal marker reporter; actives raise or lower the signal
Summary of the method: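 Background-control endpoint: HepG2 cells with cis-regulated reporter constructs, 24 h exposure, reporter mRNA detected via fluorescent primer extension and capillary electrophoresis; values from bidirectional fitting with DMSO baseline.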

[3] = ATG_EGR_CIS: Attagene CIS-FACTORIAL HepG2 Assay for human Early Growth Response 1 (EGR1) (AID 2282938); conditions: HepG2 Attagene CIS-FACTORIAL EGR reporter mRNA; actives raise or lower the signal
Summary of the method: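 Endpoint derived by bidirectional fitting versus DMSO vehicle. Method: cis-promoter reporter units transfected into HepG2, 24 h dosing, RNA isolation, RT-PCR with 6-FAM primer extension and HpaI digestion, then capillary electrophoresis fluorescence detection.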

[4] = ATG_M_19_CIS: Attagene CIS-FACTORIAL HepG2 Assay for M19 Transcription Factor (Internal Marker) (AID 2282939); conditions: HepG2 Attagene CIS-FACTORIAL M19 internal marker reporter; actives raise or lower the signal
Summary of the method: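 Background-control endpoint from a multiplexed HepG2 reporter panel. Cells carrying cis-regulated reporter constructs are treated 24 h, then reporter transcripts are amplified, fluorescently labelled and sized by capillary electrophoresis. DMSO defines baseline.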

[5] = ATG_Ets_CIS: Attagene CIS-FACTORIAL HepG2 Assay for human Erythroblast Transformation Specific (ETS) (AID 2282941); conditions: HepG2 ETS cis-reporter transcription, actives raise or lower the signal
Summary of the method: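 Endogenous transcription factor activity read as reporter mRNA via RT-PCR and capillary electrophoresis, with gain or loss fitted bidirectionally against DMSO. Human HepG2 liver cells, transiently transfected CIS reporter constructs, 24 h exposure.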

[6] = biological target: Hepatocyte nuclear factor 3-beta (Homo sapiens) (UniProt Q9Y261); experiment: ATG_FoxA2_CIS: Attagene CIS-FACTORIAL HepG2 Assay for human Forkhead box A2 (FOXA2) (AID 2282942); conditions: HepG2 cis-reporter transcription factor activity, 24 h; actives raise or lower the signal
Summary of the method: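 Measured: reporter mRNA induction or loss in HepG2 transiently carrying multiple cis-regulated reporter units, 24 h after dosing. Quantified by RT-PCR plus capillary electrophoresis, normalised to DMSO.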

[7] = ATG_FoxO_CIS: Attagene CIS-FACTORIAL HepG2 Assay for human Forkhead box O (FoxO) (AID 2282943); conditions: HepG2 Attagene cis-reporter, FoxO element, mRNA; actives raise or lower the signal
Summary of the method: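 Transfected HepG2 reporter cells exposed to test chemical for 24 h; reporter RNA measured by reverse transcription, PCR and fluorescent capillary electrophoresis; curves fitted for increases and decreases against DMSO.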

[8] = ATG_GATA_CIS: Attagene CIS-FACTORIAL HepG2 Assay for human GATA Binding Protein (AID 2282944); conditions: HepG2 GATA cis-element reporter, Attagene multiplex mRNA; actives raise or lower the signal
Summary of the method: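 Endogenous transcription factor activity was captured through cis-promoter-driven reporters in transfected HepG2 cells. After 24 h exposure, reporter transcripts were quantified by RT-PCR with fluorescent capillary electrophoresis, and responses fitted both directions against DMSO.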

[9] = ATG_GLI_CIS: Attagene CIS-FACTORIAL HepG2 Assay for human Zinc Finger Protein GLI1 (AID 2282945); conditions: HepG2, Attagene cis-factorial reporter mRNA, GLI element; actives raise or lower the signal
Summary of the method: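 Transiently transfected HepG2 cells report endogenous transcription factor activity via cis-element-driven reporter units. After 24 h compound exposure, reporter mRNA was measured by RT-PCR with capillary electrophoresis; bidirectional fitting against DMSO baseline.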

[10] = ATG_GRE_CIS: Attagene CIS-FACTORIAL HepG2 Assay for human Glucocorticoid Response Elements (GRE) (AID 2282947); conditions: HepG2 GRE cis-reporter, Attagene multiplex mRNA; actives raise or lower the signal
Summary of the method: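 Fluorescence intensity of reporter-specific cDNA fragments, separated by capillary electrophoresis, provides the signal. Constructs carry cis-regulating promoters in transiently transfected HepG2 liver cells; 24 h incubation; fitting is bidirectional against DMSO.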

[11] = ATG_ISRE_CIS: Attagene CIS-FACTORIAL HepG2 Assay for human Interferon Regulatory Factor 1 (IRF1) binding to an Interferon-Stimulated Response Element (ISRE) (AID 2282948); conditions: HepG2 ISRE cis-reporter (Attagene), mRNA transcription readout; actives raise or lower the signal
Summary of the method: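 Endogenous transcription factor activity read as reporter transcript abundance via RT-PCR and capillary electrophoresis. HepG2 cells transiently transfected, 24 h chemical exposure. Gain or loss fitted against DMSO baseline.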

[12] = ATG_M_06_CIS: Attagene CIS-FACTORIAL HepG2 Assay for M06 Transcription Factor (Internal Marker) (AID 2282950); conditions: HepG2 Attagene CIS-FACTORIAL M06 internal marker reporter; actives raise or lower the signal
Summary of the method: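 Steps: transfect HepG2 with multiplexed cis-element reporter constructs; dose chemical 24 h; extract RNA with DNase treatment; reverse-transcribe, PCR-amplify, 6-FAM label, HpaI digest; separate fragments by capillary electrophoresis. Activity fitted both directions versus DMSO.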

[13] = biological target: Hypoxia-inducible factor 1-alpha (Homo sapiens) (UniProt Q16665); experiment: ATG_HIF1a_CIS: Attagene CIS-FACTORIAL HepG2 Assay for human Hypoxia Inducible Factor 1 (HIF1A) (AID 2282951); conditions: HepG2 Attagene cis-factorial HIF1a reporter transcription; actives raise or lower the signal
Summary of the method: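 Dosed 24 h, transfected HepG2 cells yielded total RNA whose reporter transcripts were RT-PCR-amplified and sized by capillary electrophoresis using fluorescent labelling; DMSO defined baseline, with gain and loss of signal both fitted.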

[14] = biological target: Hepatocyte nuclear factor 6 (Homo sapiens) (UniProt Q9UBC0); experiment: ATG_HNF6_CIS: Attagene CIS-FACTORIAL HepG2 Assay for human Hepatocyte Nuclear Factor 6 (HNF6) (AID 2282952); conditions: HepG2 Attagene cis-factorial HNF6 reporter transcription; actives raise or lower the signal
Summary of the method: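 Endogenous factor activity read in transiently transfected HepG2 via promoter-regulated reporter transcripts. RNA harvested 24 h post-dosing, reverse-transcribed, PCR-amplified, FAM-labelled, HpaI-digested and resolved by capillary electrophoresis; fitted in both directions against DMSO.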

[15] = biological target: Heat shock factor protein 1 (Homo sapiens) (UniProt Q00613); experiment: ATG_HSE_CIS: Attagene CIS-FACTORIAL HepG2 Assay for human Heat Shock Transcription Factor 1 (HSE) (AID 2282953); conditions: HepG2 HSE cis-reporter, Attagene RNA transcription; actives raise or lower the signal
Summary of the method: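 Cells were transfected with cis-element-driven reporter constructs, dosed for 24 h, then total RNA was reverse-transcribed and reporter cDNA amplified, FAM-labelled and digested with HpaI. Fragments were resolved by capillary electrophoresis; gain or loss was fitted against DMSO.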

[16] = ATG_M_32_CIS: Attagene CIS-FACTORIAL HepG2 Assay for M32 Transcription Factor (Internal Marker) (AID 2282949); conditions: HepG2 Attagene cis-factorial M32 reporter, mRNA; actives raise or lower the signal;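 note: background control marker of the multiplexed CIS panel rather than a real target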
Summary of the method: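 HepG2 transfectants (cis-regulated reporter transcription units) dosed 24 h. Reporter mRNA by RT-PCR plus CE, analysed as gain or loss relative to DMSO.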

[17] = ATG_PBREM_CIS: Attagene CIS-FACTORIAL HepG2 Assay for human Phenobarbital-responsive Enhancer Module (PBREM) (AID 2282955); conditions: HepG2 PBREM cis-reporter, Attagene multiplexed transcription; actives raise or lower the signal
Summary of the method: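 Transfected liver-derived HepG2 cells exposed 24 h; PBREM reporter transcript quantified via RT-PCR and capillary electrophoresis, with activity in either direction referenced to DMSO.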

[18] = ATG_MRE_CIS: Attagene CIS-FACTORIAL HepG2 Assay for human Metal Responsive Element (MRE) (AID 2282954); conditions: HepG2 MRE cis-reporter transcription, Attagene multiplex; actives raise or lower the signal
Summary of the method: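 Measured here is mRNA induction from an MRE cis-element reporter in HepG2 after 24 h, quantified by fluorescence of labelled RT-PCR products on capillary electrophoresis; gain- and loss-of-signal fits use DMSO as baseline.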

[19] = biological target: Bile acid receptor (Homo sapiens) (UniProt Q96RI1); experiment: ATG_IR1_CIS: Attagene CIS-FACTORIAL HepG2 Assay for human Nuclear Receptor Subfamily 1 Group H Member 4 (NR1H4), IR1 submotif (AID 2282946); conditions: IR1 reporter transcription, actives raise or lower the signal
Summary of the method: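 Fluorescence of capillary-separated, HpaI-digested RT-PCR reporter products gave IR1-element mRNA induction in HepG2 cells 24 h after dosing. Endogenous transcription factors drove the cis-regulated reporters; activity was fitted bidirectionally against DMSO.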

Measured: AC50

Sequence of Hepatocyte nuclear factor 3-beta (Homo sapiens) (Q9Y261 whole entry, looked up): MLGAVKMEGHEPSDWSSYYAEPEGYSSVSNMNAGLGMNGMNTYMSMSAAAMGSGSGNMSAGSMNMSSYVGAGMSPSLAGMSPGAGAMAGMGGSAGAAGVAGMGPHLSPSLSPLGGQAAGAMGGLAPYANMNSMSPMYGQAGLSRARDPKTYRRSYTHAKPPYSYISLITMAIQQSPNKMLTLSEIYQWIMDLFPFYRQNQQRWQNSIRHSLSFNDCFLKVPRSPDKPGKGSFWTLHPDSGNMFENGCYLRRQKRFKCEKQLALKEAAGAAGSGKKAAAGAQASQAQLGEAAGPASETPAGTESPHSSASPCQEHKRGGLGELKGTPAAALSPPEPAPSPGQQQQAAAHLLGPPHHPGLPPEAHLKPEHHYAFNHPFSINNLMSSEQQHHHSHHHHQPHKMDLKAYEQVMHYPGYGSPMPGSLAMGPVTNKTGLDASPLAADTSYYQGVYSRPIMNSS
Sequence of Hypoxia-inducible factor 1-alpha (Homo sapiens) (Q16665 whole entry, looked up): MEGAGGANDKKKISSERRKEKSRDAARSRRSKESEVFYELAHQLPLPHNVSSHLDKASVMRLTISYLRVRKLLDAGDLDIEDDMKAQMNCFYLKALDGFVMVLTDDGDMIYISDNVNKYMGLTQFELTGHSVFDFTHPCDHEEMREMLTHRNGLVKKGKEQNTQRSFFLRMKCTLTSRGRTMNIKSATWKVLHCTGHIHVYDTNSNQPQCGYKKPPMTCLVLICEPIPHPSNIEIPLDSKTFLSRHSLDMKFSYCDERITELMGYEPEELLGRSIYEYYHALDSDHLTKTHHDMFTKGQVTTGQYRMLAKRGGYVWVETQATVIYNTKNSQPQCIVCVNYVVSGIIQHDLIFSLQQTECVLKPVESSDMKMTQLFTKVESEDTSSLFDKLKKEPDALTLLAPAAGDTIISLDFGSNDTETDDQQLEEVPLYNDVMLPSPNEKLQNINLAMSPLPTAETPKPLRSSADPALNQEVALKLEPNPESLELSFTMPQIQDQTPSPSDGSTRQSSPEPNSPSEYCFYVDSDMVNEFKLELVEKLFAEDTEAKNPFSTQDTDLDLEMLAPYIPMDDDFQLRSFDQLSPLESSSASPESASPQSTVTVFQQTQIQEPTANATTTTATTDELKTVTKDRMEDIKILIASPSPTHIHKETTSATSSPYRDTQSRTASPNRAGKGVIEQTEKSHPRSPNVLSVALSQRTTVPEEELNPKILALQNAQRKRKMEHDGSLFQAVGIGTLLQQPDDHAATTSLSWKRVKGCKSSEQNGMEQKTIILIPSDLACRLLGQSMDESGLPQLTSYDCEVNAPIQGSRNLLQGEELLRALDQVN
Sequence of Heat shock factor protein 1 (Homo sapiens) (Q00613 whole entry, looked up, the tested form may be a part): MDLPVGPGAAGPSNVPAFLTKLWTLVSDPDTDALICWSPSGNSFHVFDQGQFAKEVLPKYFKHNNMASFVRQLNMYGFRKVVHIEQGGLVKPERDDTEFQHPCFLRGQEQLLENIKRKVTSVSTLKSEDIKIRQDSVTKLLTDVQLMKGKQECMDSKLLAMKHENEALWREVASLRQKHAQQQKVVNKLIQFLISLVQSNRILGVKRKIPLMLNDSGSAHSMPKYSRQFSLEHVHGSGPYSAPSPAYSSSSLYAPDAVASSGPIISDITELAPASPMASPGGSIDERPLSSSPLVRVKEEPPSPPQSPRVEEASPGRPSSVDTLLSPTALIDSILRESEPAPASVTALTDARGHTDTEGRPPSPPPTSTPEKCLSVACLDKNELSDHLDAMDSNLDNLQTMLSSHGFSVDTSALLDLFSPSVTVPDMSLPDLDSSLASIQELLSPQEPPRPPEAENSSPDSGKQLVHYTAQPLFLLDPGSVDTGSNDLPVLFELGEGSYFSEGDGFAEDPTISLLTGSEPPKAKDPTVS
Sequence of Hepatocyte nuclear factor 6 (Homo sapiens) (Q9UBC0 whole entry, looked up): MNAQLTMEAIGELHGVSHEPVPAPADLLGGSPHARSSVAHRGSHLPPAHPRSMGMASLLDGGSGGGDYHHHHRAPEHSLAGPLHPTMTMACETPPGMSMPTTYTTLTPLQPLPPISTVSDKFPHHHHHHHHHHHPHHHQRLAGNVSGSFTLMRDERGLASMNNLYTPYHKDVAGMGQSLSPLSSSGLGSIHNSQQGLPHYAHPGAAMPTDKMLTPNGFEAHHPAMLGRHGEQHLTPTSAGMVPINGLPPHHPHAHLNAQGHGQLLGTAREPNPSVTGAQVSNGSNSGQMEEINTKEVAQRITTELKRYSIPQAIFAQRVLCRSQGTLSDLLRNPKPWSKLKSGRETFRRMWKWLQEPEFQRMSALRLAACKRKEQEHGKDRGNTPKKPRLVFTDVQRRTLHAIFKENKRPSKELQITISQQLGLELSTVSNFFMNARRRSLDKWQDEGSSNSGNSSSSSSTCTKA
Sequence of Bile acid receptor (Homo sapiens) (Q96RI1 whole entry, looked up): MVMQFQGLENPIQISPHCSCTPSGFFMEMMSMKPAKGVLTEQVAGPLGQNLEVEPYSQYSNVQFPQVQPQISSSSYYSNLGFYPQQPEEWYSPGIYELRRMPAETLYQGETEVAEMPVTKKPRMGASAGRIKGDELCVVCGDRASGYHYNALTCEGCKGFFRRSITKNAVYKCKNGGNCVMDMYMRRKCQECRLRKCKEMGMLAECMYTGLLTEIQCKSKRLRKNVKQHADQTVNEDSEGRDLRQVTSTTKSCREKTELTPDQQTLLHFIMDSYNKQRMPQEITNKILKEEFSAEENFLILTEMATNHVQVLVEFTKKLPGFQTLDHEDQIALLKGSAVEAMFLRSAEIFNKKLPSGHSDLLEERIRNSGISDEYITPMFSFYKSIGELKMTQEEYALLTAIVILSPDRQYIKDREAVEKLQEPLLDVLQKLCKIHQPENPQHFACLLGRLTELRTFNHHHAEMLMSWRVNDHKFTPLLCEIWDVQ

CCOCCOCCO
not listed: [16] | [17] | [18] | [19]
inactive: all other assays above

O=C1O[C@H]([C@H](O)CO)C(O)=C1O
not listed: [18] | [19]
inactive: all other assays above

CC(C)(O)c1ccc(CNC(=O)c2cccnc2Oc2ccc(F)cc2)cc1
not listed: [18] | [19]
inactive: all other assays above

CC(C)NCC(O)c1ccc(O)c(O)c1 (stereo not given)
not listed: [13] | [15] | [16] | [17] | [19]
inactive: all other assays above

O=C(O)c1cccnc1
not listed: [6] | [10] | [14] | [18]
inactive: all other assays above

Oc1ccccc1O
not listed: [13] | [16] | [18] | [19]
inactive: all other assays above

CCCCOC(=O)CCCCC(=O)OCCCC
active: [10] 178 µM
not listed: [16] | [17] | [18] | [19]
inactive: all other assays above

C/C=C/C=C/C(=O)O
not listed: [10] | [19]
inactive: all other assays above
